# PD-1 reversal = reversal of PD-1 mediated T-cell inhibition | AID 2316 | primary human CD4 T cells, PD-L1 beads, CellTiter-Glo 96 h | 29,000 tested, under 10 active | activation, % (test concentration not listed); call rule not given here
# MITF inh = blocks MITF activity | TRPM1 promoter luciferase, luminescence, 24 h | inhibition, % (test concentration not listed) | 37,000 compounds, 0.28% hits; in the data active = inhibition above about 85%; inconclusive = no clear call, values can overlap the other calls; inactive = below about 68%;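 note: human melanocyte line stably carrying TRPM1 promoter luciferase reporter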
# NOMO-1 viab = STK33 inhibitor candidate reducing NOMO-1 cell viability | NOMO-1 AML viability, CellTiter-Glo luminescence, 72 h | inhibition, % (test concentration not listed) | 37,000 compounds, 7.5% hits | AID 2330; in the data active = inhibition above about 80%; inconclusive = no clear call, values can overlap the other calls
# Hedgehog inh = Sonic Hedgehog pathway inhibition; 22,000 compounds, 2.1% hits; inhibition, % (concentration not given with the values); AID 2313; Shh-LIGHT2 Gli-luciferase reporter, 30 h;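 active = mean inhibition across valid replicates above about 65%, limit read from the data; inconclusive = mean under the limit, yet half or more replicates past it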;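 note: pathway switched on by Shh-conditioned medium diluted 1 in 25 in low serum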
# Hits are given with their value; n = inactive; u = inconclusive; x = no result given. Only some compounds are listed: those with a hit (about 8.1% of all), similar ones and a draw of the others.
SMILES,PD-1 reversal,MITF inh,NOMO-1 viab,Hedgehog inh
Cc1ccc(N2C3=C(C(=O)CC(C)(C)C3)C(c3cccs3)C3=C2CC(C)(C)CC3=O)cc1C,n,n,118,n
Cc1ccc(S(=O)(=O)Nc2cccc3c2O[C@@H](CN(C)S(=O)(=O)c2cn(C)cn2)[C@H](C)CN([C@@H](C)CO)C3=O)cc1,n,n,n,n
C[C@H](CO)N1C[C@H](C)[C@H](CN(C)CC2CCCCC2)Oc2c(NC(=O)Nc3ccc(C(F)(F)F)cc3)cccc2C1=O,n,n,116.3,n
Cc1noc(C)c1S(=O)(=O)Nc1ccc2c(c1)C(=O)N([C@H](C)CO)C[C@H](C)[C@@H](CN(C)C)OCCCC[C@@H](C)O2,x,n,n,n
C[C@H]1CN([C@@H](C)CO)C(=O)c2cc(NC(=O)Nc3ccc(C(F)(F)F)cc3)ccc2O[C@@H]1CN(C)C(=O)Nc1ccc(C(F)(F)F)cc1,n,n,122,n
C[C@H]1CN([C@@H](C)CO)C(=O)c2cc(NC(=O)Cc3cn(C)c4ccccc34)ccc2O[C@@H]1CN(C)Cc1ccc2c(c1)OCO2,x,n,98,x
COC(=O)C1=CN(C23CC4CC(CC(C4)C2)C3)C=C(C(=O)OC)C1c1cccc(OC)c1,n,n,109,n
CC1CC(=O)C2=C(C1)C1OC1C1(O)C2C(=O)c2cccc(O)c2C1O (stereo unspecified),x,x,x,n
Cc1noc(C)c1S(=O)(=O)Nc1cccc2c1O[C@@H](CN(C)S(=O)(=O)c1ccc(Cl)cc1)[C@@H](C)CN([C@H](C)CO)C2=O,n,n,n,67
C[C@@H]1CN([C@H](C)CO)C(=O)c2cccc(N(C)C)c2O[C@H]1CN(C)Cc1ccc(C(F)(F)F)cc1,n,n,81,n
CC(C)NC(=O)N(C)C[C@H]1Oc2c(cccc2N(C)C)C(=O)N([C@H](C)CO)C[C@H]1C,n,n,n,n
C[C@H]1CN([C@@H](C)CO)C(=O)c2cc(NS(=O)(=O)c3ccc(Cl)cc3)ccc2O[C@@H]1CN(C)Cc1ccc(C(=O)Nc2ccccc2N)cc1,n,n,n,x
CCOC(=O)C1CCN(S(=O)(=O)Cc2ccccc2)C1=O (stereo unspecified),n,n,112,n
CC1Oc2ccccc2OC1(O)c1ccc(Br)cc1 (stereo unspecified),n,n,106,n
C[C@@H]1CN([C@H](C)CO)C(=O)c2cc(NC(=O)C3CCCCC3)ccc2O[C@@H]1CN(C)Cc1ccc2c(c1)OCO2,x,n,n,n
O=C(CCSc1nc2ccccc2s1)Nc1ccccc1Cl,x,86,n,x
C[C@H]1CN([C@@H](C)CO)C(=O)c2cccc(NC(=O)Nc3ccc4c(c3)OCO4)c2O[C@H]1CN(C)Cc1ccc(C(F)(F)F)cc1,n,n,n,n
CCOC(=O)c1c(CSc2nc(C)ccc2C#N)oc2ccc(OC(C)=O)cc12,n,n,117,100
Fc1ccccc1-c1nnc(SCc2ccc(Br)cc2)n1Cc1ccco1,n,n,n,x
CC(C)NC(=O)Nc1ccc2c(c1)CC(=O)N([C@@H](C)CO)C[C@H](C)[C@H](CN(C)C(=O)Nc1ccccc1)O2,n,n,n,n
Cc1ccc(S(=O)(=O)N(C)C[C@@H]2Oc3ccc(NS(=O)(=O)c4ccc(Cl)cc4)cc3CC(=O)N([C@H](C)CO)C[C@H]2C)cc1,x,n,n,n
C[C@@H]1CN([C@H](C)CO)C(=O)c2cccc(NC(=O)Nc3ccc4c(c3)OCO4)c2O[C@@H]1CN(C)Cc1ccncc1,n,n,n,n
C[C@@H]1CCCCO[C@@H](CN(C)Cc2ccc(C(=O)O)cc2)[C@@H](C)CN([C@H](C)CO)C(=O)c2cc(NC(=O)Nc3ccc(C(F)(F)F)cc3)ccc2O1,n,n,n,x
COc1ccc(S(=O)(=O)Nc2ccc3c(c2)CC(=O)N([C@H](C)CO)C[C@@H](C)[C@H](CN(C)C(=O)Nc2c(C)noc2C)O3)cc1,n,n,n,n
C[C@H](CO)N1C[C@H](C)[C@@H](CN(C)Cc2ccc(Oc3ccccc3)cc2)Oc2c(NC(=O)Nc3ccc(F)cc3)cccc2C1=O,n,n,99.0,u
SMILES,PD-1 reversal,MITF inh,NOMO-1 viab,Hedgehog inh
COc1ccc(NC(=O)N(C)C[C@@H]2Oc3c(NC(=O)c4ccncc4)cccc3C(=O)N([C@H](C)CO)C[C@@H]2C)cc1,n,n,n,n
C[C@@H]1CN([C@@H](C)CO)C(=O)c2cccc(NC(=O)Nc3ccc(F)cc3)c2O[C@@H]1CN(C)CC1CCCCC1,n,n,n,n
O=C1N(c2cccc(Cl)c2)C(=Nc2cccc(Cl)c2)SC12CC2,n,n,114,n
C[C@@H]1CCCCO[C@@H](CN(C)Cc2ccc(C(=O)Nc3ccccc3N)cc2)[C@@H](C)CN([C@H](C)CO)C(=O)c2cc(NS(=O)(=O)c3ccccc3)ccc2O1,n,n,140,x
COc1cc(S(=O)(=O)n2nnc3ccccc32)c(OC)cc1Cl,n,n,n,x
C[C@H](CO)N1C[C@H](C)[C@H](CN(C)Cc2ccc3c(c2)OCO3)Oc2ccc(NC(=O)Nc3ccc4c(c3)OCO4)cc2C1=O,n,n,93,n

# Source: PubChem BioAssay (Broad Institute)
